SRC1 TRFRET art – TR-FRET detection interference compounds, primary screen, artefact control for PPARgamma SRC-1 recruitment agonists, biochemical, TR-FRET emission ratio; TR-FRET detection artefact counter-screen; hits give high values; TR-FRET ratio at 8 µM; actives 0.34% (n = 99,000); in the data active = TR-FRET ratio above about 2300
PPARg SRC-2 ag – agonists of PPARg-SRC-2 recruitment, primary screen, biochemical, HTS | actives 0.34% (n = 200,000) | PPARgamma LBD-SRC-2 recruitment | AID 1032, 2008 | Peroxisome proliferator-activated receptor gamma (Homo sapiens), P37231 | activation, % at 8 µM
PPARg SRC1 recr – PPARgamma agonists recruiting SRC-1 coactivator, primary screen, biochemical; Peroxisome proliferator-activated receptor gamma (Homo sapiens), P37231; PPARgamma-SRC-1 coactivator recruitment biochemical assay; activation, % at 8 µM; actives 0.41% (n = 200,000); in the data active = activation above about 19%
SRC3 TRFRET art – TR-FRET detection interference compounds, artefact control for PPARgamma SRC-3 recruitment agonists, biochemical, TR-FRET ratio; TR-FRET artefact counter-screen, PPARgamma/SRC-3 format; hits give high values; TR-FRET ratio at 8 µM; actives 0.39% (n = 99,000); AID 1048, 2008; in the data active = TR-FRET ratio above about 2000
SRC2 TRFRET art – TR-FRET signal artefacts, primary screen, artefact control for PPARgamma SRC-2 agonist project, biochemical | TR-FRET artefact counter-screen; hits give high values | TR-FRET ratio at 8 µM | actives 0.4% (n = 200,000) | AID 1049, 2008; in the data active = TR-FRET ratio above about 2000
PPARg SRC-3 ag – PPARgamma agonists recruiting SRC-3 coactivator, primary screen, biochemical; actives 0.26% (n = 200,000); activation, % at 8 µM; biochemical PPARgamma/SRC-3 coactivator recruitment assay; in the data active = activation above about 23%
PPARg SRC2 ag – agonists of PPARgamma SRC-2 coactivator recruitment, confirmation, biochemical, HTS. shares compounds with PPARg SRC-3 ag. biochemical SRC-2 recruitment by PPARgamma. activation, % at 8 µM. actives 52% (n = 790). AID 1297, 2008
PPARg SRC1 conf – PPARgamma agonists recruiting SRC-1 coactivator, confirmation, biochemical; AID 1300, 2008; actives 43% (n = 790); PPARgamma–SRC-1 coactivator recruitment biochemical assay; shares compounds with PPARg SRC-3 ag; activation, % at 8 µM; in the data active = activation above about 20%
PPARg SRC3 conf – PPARgamma-driven SRC-3 coactivator recruitment agonists, confirmation, biochemical; shares compounds with PPARg SRC-3 ag; AID 1301, 2008; actives 29% (n = 790); biochemical PPARgamma-SRC-3 coactivator recruitment, agonist mode; activation, % at 8 µM; in the data active = activation above about 24%
Target sequence (P37231 whole entry, looked up): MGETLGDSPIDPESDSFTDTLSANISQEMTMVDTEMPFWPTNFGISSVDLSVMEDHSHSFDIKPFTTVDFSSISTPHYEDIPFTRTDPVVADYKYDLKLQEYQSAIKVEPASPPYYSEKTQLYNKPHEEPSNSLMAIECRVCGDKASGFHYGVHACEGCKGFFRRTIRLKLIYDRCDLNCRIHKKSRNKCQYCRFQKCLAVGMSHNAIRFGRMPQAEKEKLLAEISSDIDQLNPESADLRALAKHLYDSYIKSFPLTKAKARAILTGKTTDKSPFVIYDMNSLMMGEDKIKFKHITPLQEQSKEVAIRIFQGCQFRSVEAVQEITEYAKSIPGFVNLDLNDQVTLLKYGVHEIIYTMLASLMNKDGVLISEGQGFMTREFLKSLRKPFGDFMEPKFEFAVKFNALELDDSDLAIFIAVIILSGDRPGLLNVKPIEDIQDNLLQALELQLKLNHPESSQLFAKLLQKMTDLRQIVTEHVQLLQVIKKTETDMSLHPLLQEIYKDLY
Target sequence (Q9Y6Q9 whole entry, looked up): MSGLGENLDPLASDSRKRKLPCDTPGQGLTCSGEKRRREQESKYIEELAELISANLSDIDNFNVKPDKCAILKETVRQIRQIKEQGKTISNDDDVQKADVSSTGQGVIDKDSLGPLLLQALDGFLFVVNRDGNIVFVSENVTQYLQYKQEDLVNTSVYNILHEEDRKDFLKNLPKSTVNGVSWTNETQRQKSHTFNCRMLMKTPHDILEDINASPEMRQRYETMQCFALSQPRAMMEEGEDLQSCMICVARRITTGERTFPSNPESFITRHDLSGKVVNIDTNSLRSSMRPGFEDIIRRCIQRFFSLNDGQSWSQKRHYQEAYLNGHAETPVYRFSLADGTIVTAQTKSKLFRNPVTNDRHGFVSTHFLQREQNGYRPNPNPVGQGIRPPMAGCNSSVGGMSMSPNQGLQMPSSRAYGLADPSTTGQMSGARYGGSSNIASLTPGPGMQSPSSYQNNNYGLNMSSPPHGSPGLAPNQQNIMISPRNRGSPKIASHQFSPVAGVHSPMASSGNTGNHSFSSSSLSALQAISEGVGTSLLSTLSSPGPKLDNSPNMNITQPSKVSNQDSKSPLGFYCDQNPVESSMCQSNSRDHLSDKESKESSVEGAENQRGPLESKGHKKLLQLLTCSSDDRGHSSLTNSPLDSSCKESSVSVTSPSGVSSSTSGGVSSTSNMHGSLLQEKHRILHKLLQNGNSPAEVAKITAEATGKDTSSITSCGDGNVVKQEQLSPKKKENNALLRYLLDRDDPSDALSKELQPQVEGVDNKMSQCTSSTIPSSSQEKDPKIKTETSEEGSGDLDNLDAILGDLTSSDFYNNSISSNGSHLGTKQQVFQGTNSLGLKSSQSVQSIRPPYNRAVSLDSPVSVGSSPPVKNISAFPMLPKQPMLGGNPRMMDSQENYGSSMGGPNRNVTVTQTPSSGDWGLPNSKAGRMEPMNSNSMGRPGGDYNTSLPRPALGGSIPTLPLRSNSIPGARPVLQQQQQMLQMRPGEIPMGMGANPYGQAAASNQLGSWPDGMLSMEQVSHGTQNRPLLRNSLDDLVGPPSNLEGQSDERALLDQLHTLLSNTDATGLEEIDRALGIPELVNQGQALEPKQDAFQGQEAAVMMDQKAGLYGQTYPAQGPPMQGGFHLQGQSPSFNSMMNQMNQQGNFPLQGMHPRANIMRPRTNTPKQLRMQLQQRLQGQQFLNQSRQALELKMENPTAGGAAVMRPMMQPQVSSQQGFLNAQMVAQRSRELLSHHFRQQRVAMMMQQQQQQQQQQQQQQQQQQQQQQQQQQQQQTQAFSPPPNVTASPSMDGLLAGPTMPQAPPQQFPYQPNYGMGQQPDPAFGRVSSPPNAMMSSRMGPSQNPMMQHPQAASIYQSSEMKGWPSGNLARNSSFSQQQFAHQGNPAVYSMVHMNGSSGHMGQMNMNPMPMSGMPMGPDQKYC
Each line names hits and unclear results; the compound was inactive in the other large screens (follow-up assays come after a bar, where shown). Sampled rows, rich in hits. Any-hit rate of the full collection: about 0.9%. Rule as the data show it, unless noted: active = activation above about 22%; inactive = the rest.

CCOC(=O)/C(=N/Nc1ccccc1)Sc1nnc(CCc2ccccc2)n1-c1ccccc1	none
Cc1ccc(N=C2NC(=O)/C(=C/c3cn(C)c4ccccc34)S2)cc1C	none
Cc1cc(N2CCC(C(=O)NC3CC3)CC2)nc(-c2ccccc2)n1	none (no result: SRC1 TRFRET art, SRC3 TRFRET art)
COc1cnn(-c2ccccc2)c(=O)c1SCc1ccc(Cl)c(Cl)c1	none (no result: SRC1 TRFRET art, SRC3 TRFRET art)
O=C(CCCCCn1c(=S)[nH]c2cc3c(cc2c1=O)OCO3)N1CCN(Cc2ccccc2)CC1	none (no result: SRC1 TRFRET art, SRC3 TRFRET art)
Cc1ccc(/C=N/NC(=O)c2ccoc2C)s1	none
CSc1ccccc1-c1nnc(-c2ccc(Cl)cc2Cl)o1	none (no result: SRC1 TRFRET art, SRC3 TRFRET art)
Cc1cc(C)nc(-n2nc(C)cc2NC(=O)CN2CCCC(C)C2)n1 (configuration not stated)	PPARg SRC1 recr 20 (no result: SRC1 TRFRET art, SRC3 TRFRET art) | PPARg SRC2 ag inactive | PPARg SRC1 conf inactive | PPARg SRC3 conf inactive
COc1ccc(NC(=O)c2sc(=S)[nH]c2N)cc1	PPARg SRC-3 ag 28 (no result: SRC1 TRFRET art, SRC3 TRFRET art) | PPARg SRC2 ag inactive | PPARg SRC1 conf inactive | PPARg SRC3 conf inactive
Cc1nc2ccc(NC(=O)c3cc([N+](=O)[O-])cc([N+](=O)[O-])c3Cl)cc2s1	none
Nc1ccc2oc(-c3ccc4nc[nH]c4c3)nc2c1	none (no result: SRC1 TRFRET art, SRC3 TRFRET art)
O=[N+]([O-])c1ccc(O)c(-c2nc(-c3ccccc3)c(-c3cccs3)[nH]2)c1	none (no result: SRC1 TRFRET art, SRC3 TRFRET art)
O=C(Nc1cc(SCC(O)CO)cc([N+](=O)[O-])c1)c1ccc(-n2cnnn2)cc1 (configuration not stated)	PPARg SRC-2 ag 59, PPARg SRC1 recr 62, PPARg SRC-3 ag 28 | PPARg SRC2 ag inactive | PPARg SRC1 conf inactive | PPARg SRC3 conf inactive
Cc1cnc(C(=O)Oc2c(C)ccc(C)c2C)cn1	none
Cc1ccc(C(=O)C2=C(O)C(=O)N(c3ncccn3)C2c2ccc(Cl)cc2)o1 (configuration not stated)	PPARg SRC-2 ag 38, PPARg SRC1 recr 28, SRC2 TRFRET art 2243, PPARg SRC-3 ag 43 (no result: SRC1 TRFRET art, SRC3 TRFRET art) | PPARg SRC2 ag 28 | PPARg SRC1 conf 21 | PPARg SRC3 conf inactive
O=C(Cc1ccccc1)Nc1nnc(-c2ccco2)s1	PPARg SRC-2 ag 31, PPARg SRC1 recr 37, SRC2 TRFRET art 2292, PPARg SRC-3 ag 37 (no result: SRC1 TRFRET art, SRC3 TRFRET art) | PPARg SRC2 ag 31 | PPARg SRC1 conf 24 | PPARg SRC3 conf inactive
COc1cccc2c1C(=O)c1c(O)c3c(c(O)c1C2=O)C[C@@](O)(C(=O)CO)C[C@@H]3O[C@H]1C[C@H](N)[C@H](O)[C@H](C)O1	PPARg SRC1 recr 28 | PPARg SRC2 ag inactive | PPARg SRC1 conf inactive | PPARg SRC3 conf inactive
CCOC(=O)CC(=O)CSc1ncnc2c1oc1ccccc12	PPARg SRC-2 ag 87, PPARg SRC1 recr 96, SRC2 TRFRET art 3929, PPARg SRC-3 ag 138 (no result: SRC1 TRFRET art, SRC3 TRFRET art) | PPARg SRC2 ag 55 | PPARg SRC1 conf 36 | PPARg SRC3 conf 37
CC(=O)Nc1ccc(C(=O)Nc2ccc(S(=O)(=O)N3CCCC3)cc2)cc1	none
C=CCOc1ccc(C2C(C(=O)c3ccco3)=C(O)C(=O)N2c2nnc(C)s2)cc1 (configuration not stated)	PPARg SRC-2 ag 25.0, SRC2 TRFRET art 2019 | PPARg SRC2 ag 25.8 | PPARg SRC1 conf 24.0 | PPARg SRC3 conf inactive

Bioassay records from PubChem.
